Assay in all cases: NCI-60 one-dose screen, 48 h (100 = growth as untreated, 0 = no growth, -100 = all killed)
Common to all, as to conditions: 10 µM unless noted

In assay [1] the test system is RPMI-8226 leukemia.
For assay [2], the system named is OVCAR-8 ovarian.
For assay [3], the system named is OVCAR-5 ovarian.
Assay [4] deals with OVCAR-4 ovarian.
Assay [5] has as its system SK-OV-3 ovarian.
Assay [6] concerns IGROV1 ovarian.
The test system of assay [7] is OVCAR-3 ovarian.
Assay [8] has as its system HS 578T breast.
The test system of assay [9] is NCI/ADR-RES ovarian.
The subject of assay [10] is T-47D breast.
Assay [11] relates to BT-549 breast.
In assay [12] the test system is MDA-MB-435 melanoma.
Assay [13] relates to SW-620 colon.
For assay [14], the system named is MCF7 breast.
The test system of assay [15] is HCT-116 colon.
Assay [16] deals with HCC-2998 colon.
In assay [17] the test system is KM12 colon.

Compounds without any hit were thinned out: in the full panel of roughly 83,000, 20% have a hit.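 Activity criterion: percent growth below 10, measured after cells in 96-well plates were exposed to a single compound concentration for 48 hours.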 Values without a mark were called inactive. Calls of active or inactive are those of the source.

For `CC(c1cc(Cl)ccc1O)c1cc(Cl)ccc1O`, the growth in assay [1] was 20.9%; in assay [2], 46.5%; in assay [3], 70.7%; in assay [4] it was 39.3%; in [5], 27.3%; in assay [6], -7.07% (active). Moreover, the growth in [7] is 28.2%; in assay [8], 10.6%; in assay [9] it was -1.24% (active); in assay [10], 89.9%; in assay [11], 44.7%; in assay [12], -2.51% (active). Further, the growth in assay [13] is 30.6%; in assay [14] it was 20.1%; in assay [15], 15.2%; in assay [16], 63%; in assay [17], 31.8%.
For `O=NC1CC=CCC1c1ccccc1` (stereo not drawn), the growth was 114% in [1]; 108% in assay [2]; 94.5% in [3]; 106% in assay [4]; 111% in assay [5]; 111% in [6]. For the same compound, the growth in assay [7] was 118%; in assay [8], 125%; in [9], 104%; in assay [10], 111%; in [11], 105%; in assay [12], 112%. Moreover, the growth was 105% in assay [13]; 108% in [14]; 95.6% in assay [15]; 104% in assay [16]; 112% in assay [17].
Turning to `C/C(=C\CCc1ccsc1)CC/C=C(\C)CCCN1CCN(CCO)CC1`, the growth in assay [1] is -18.9% (active); in assay [2], 59.3%; in [3] it was 71.8%; in assay [4] it was 41.9%; in assay [5] it was 77.4%; in assay [6], 52.8%. Moreover, the growth in [7] is 64.6%; in assay [8] it was 49.5%; in [9], 56.3%; in assay [10], 36.2%; in assay [11], 30.1%; in [12] it was 41%. Moreover, the growth in [13] was -11.4% (active); in [14], 26.3%; in assay [15], 26%; in [16], 19.8%; in assay [17], 27.1%.
For `O=C(Nc1ccc(Cl)cc1Cl)Nc1ccc(-c2cccnc2)cc1N1CCC(CO)CC1`, the growth was 9.15% (active) in assay [1]; 32.8% in assay [2]; 48.5% in [3]; 53.2% in assay [4]; 4.28% (active) in assay [5]; 34.8% in assay [6]. Moreover, the growth was 24.9% in assay [7]; 36.4% in assay [8]; 30.7% in assay [9]; 17.5% in [10]; 66.6% in assay [11]; 21.4% in assay [12]. The growth is 17.6% in assay [13]; 20% in assay [14]; 18.1% in [15]; 35.2% in [16]; 25.3% in assay [17].
Regarding `N=C(N)/N=C(\CCc1nc2ccccc2[nH]1)c1nc2ccccc2[nH]1`, the growth in [1] is 105%; in assay [2], 105%; in assay [3], 90%; in assay [4] it was 107%; in assay [5] it was 108%; in assay [6], 114%. Moreover, the growth is 109% in [7]; 99.4% in assay [8]; 93.4% in [9]; 99.7% in [10]; 104% in assay [11]; 109% in assay [12]. Also, the growth in assay [13] is 104%; in assay [14] it was 86.3%; in assay [15] it was 102%; in assay [16], 100%; in assay [17], 103%.
For `COc1ccc2c(c1)C(=O)c1c-2c(=O)n(CCCCCCC(=O)NO)c2ccccc12`, the growth in assay [1] is -2.83% (active); in assay [2], 7.33% (active); in assay [3], -4.52% (active); in assay [4], 4.23% (active); in assay [5] it was -3.32% (active); in assay [6], -34.9% (active). Besides, the growth in assay [7] is -19.6% (active); in assay [8], -2.26% (active); in assay [9], -14.1% (active); in assay [10] it was -11.8% (active); in [11] it was 23.4%; in [12], -14.1% (active). The growth in assay [13] is -27.4% (active); in assay [14], 5.92% (active); in assay [15] it was -55.8% (active); in assay [16] it was -39.6% (active); in assay [17], 10.9%.
As for `CCN(CC)c1ccc(CN(CC(=O)c2ccc(Cl)c(Cl)c2)Cc2ccccc2)cc1`, the growth in assay [1] is 101%; in assay [2] it was 100%; in assay [3], 104%; in assay [4], 105%; in assay [5] it was 90%; in assay [6] it was 107%. The growth is 99.2% in assay [7]; 103% in assay [8]; 105% in [9]; 85.5% in assay [10]; 109% in assay [11]; 106% in assay [12]. The growth in assay [13] was 96%; in [14] it was 95.5%; in [15] it was 104%; in assay [16], 107%; in assay [17] it was 109%.
Turning to `O=C(Nc1cccc(C(F)(F)F)c1)Nc1ccc(OCc2nnc(-c3ccc(Cl)cc3)o2)c(F)c1`, the growth in [1] was 41.3%; in assay [2], 58.2%; in assay [3], 75.9%; in assay [4], 75%; in assay [5], 79.5%; in assay [6], 90%. The growth is 85.8% in assay [7]; 91.7% in [8]; 73.1% in assay [9]; 61.6% in [10]; 104% in assay [11]; 83.2% in assay [12]. Also, the growth in assay [13] was 71.8%; in assay [14] it was 53.6%; in assay [15], 37.1%; in [16], 72.1%; in assay [17], 49.7%.
For the compound `O=C1CC(=O)N(c2ccccc2)O1`, the growth in assay [1] is 105%; in assay [2], 103%; in [3], 92.9%; in assay [4], 110%; in assay [5] it was 98.4%; in assay [6], 99%. The growth is 118% in [7]; 110% in assay [8]; 101% in assay [9]; 97.5% in assay [10]; 101% in assay [11]; 104% in [12]. Also, the growth in assay [13] was 101%; in [14], 115%; in assay [15], 101%; in assay [16], 105%; in [17], 109%.

For the origin of these results see PubChem BioAssay (NCI).
